Several values for one entry are separate records, joined by “and”; a condition that tells them apart may be missing. Equal values may be shown once. Compounds without any hit were thinned out: in the full panel of roughly 83,000, 20% have a hit.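 The endpoint reported here, percent growth, reads 100 for growth as untreated, 0 for no net growth and -100 for all cells dead.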 Activity calls are given as the source filed them. How the source made its calls: active means growth percent below 10; inactive means the rest.
Legend:
Assay in all cases: NCI-60 one-dose screen, 48 h (100 = growth as untreated, 0 = no growth, -100 = all killed)
Details in all cases: 10 µM unless noted
DU-145 prostate = test system: DU-145 prostate
K-562 leukemia = test system: K-562 leukemia
MALME-3M melanoma = test system: MALME-3M melanoma
MDA-MB-231 breast = test system: MDA-MB-231 breast
RXF 393 renal = test system: RXF 393 renal
SF-268 CNS = test system: SF-268 CNS
SF-295 CNS = test system: SF-295 CNS
SF-539 CNS = test system: SF-539 CNS
UACC-257 melanoma = test system: UACC-257 melanoma
M14 melanoma = test system: M14 melanoma

Measured: growth

CCN(CC)CCO/N=C1\CC(c2ccc(OC)c(OC)c2)Oc2ccccc21 (stereo not given)
inactive: DU-145 prostate 105% | K-562 leukemia 82.6% | MALME-3M melanoma 107% | MDA-MB-231 breast 101% | RXF 393 renal 65.5% | SF-268 CNS 99.3% | SF-295 CNS 98.2% | SF-539 CNS 94.7% | UACC-257 melanoma 101% | M14 melanoma 99.9%

CCCC(=O)Oc1ccc(CC)cc1
inactive: DU-145 prostate 109% | K-562 leukemia 96.7% | MALME-3M melanoma 104% | MDA-MB-231 breast 111% | RXF 393 renal 117% | SF-268 CNS 96.9% | SF-295 CNS 98.5% | SF-539 CNS 101% | UACC-257 melanoma 94.2% | M14 melanoma 99%

COc1ccc(COC=O)cc1
inactive: DU-145 prostate 98.7% | K-562 leukemia 96.5% | MALME-3M melanoma 102% | MDA-MB-231 breast 112% | RXF 393 renal 110% | SF-268 CNS 95.9% | SF-295 CNS 101% | SF-539 CNS 105% | UACC-257 melanoma 98.5% | M14 melanoma 104%

CCN(CC)Cc1cc2[nH]c3c4ccc(Cl)cc4ncc3c2cc1OC
-4.73% (active) and 16.6% (inactive): MDA-MB-231 breast
inactive: DU-145 prostate 10.7% | MALME-3M melanoma 77.2% and 107% | SF-268 CNS 22.9% and 89.1% | SF-295 CNS 102% and 90.9% | UACC-257 melanoma 94.5% and 104%
active: K-562 leukemia -45.5% | RXF 393 renal -43.2% and -29.8% | SF-539 CNS -73.3% and -71.9% | M14 melanoma -49.3% and -42.6%

Cc1ccc(S(=O)(=O)n2ccnc2)cc1
inactive: DU-145 prostate 120% | K-562 leukemia 123% | MALME-3M melanoma 107% | MDA-MB-231 breast 98.9% | RXF 393 renal 96.2% | SF-268 CNS 104% | SF-295 CNS 102% | SF-539 CNS 96.7% | UACC-257 melanoma 91.5% | M14 melanoma 104%

Cc1cnc(N)s1
inactive: DU-145 prostate 106% | K-562 leukemia 92.9% | MALME-3M melanoma 98.1% | MDA-MB-231 breast 91.6% | RXF 393 renal 105% | SF-268 CNS 93.8% | SF-295 CNS 98.3% | SF-539 CNS 103% | UACC-257 melanoma 84.4% | M14 melanoma 91.9%

COC(=O)CCOc1ccccc1
inactive: DU-145 prostate 110% | K-562 leukemia 71.7% | MALME-3M melanoma 91.8% | MDA-MB-231 breast 110% | RXF 393 renal 89% | SF-268 CNS 108% | SF-295 CNS 130% | SF-539 CNS 101% | UACC-257 melanoma 82.8% | M14 melanoma 106%

Cc1cc(O)c(C(C)C)cc1N=O
inactive: DU-145 prostate 108% and 104% | K-562 leukemia 99.6% | MALME-3M melanoma 113% and 108% | MDA-MB-231 breast 83.3% and 100% | RXF 393 renal 112% and 113% | SF-268 CNS 99.7% and 96.1% | SF-295 CNS 98.8% and 121% | SF-539 CNS 98.7% and 101% | UACC-257 melanoma 103% and 97.1% | M14 melanoma 104%

CC(NC(=O)CCl)c1ccccc1 (stereo not given)
inactive: DU-145 prostate 103% | K-562 leukemia 109% | MALME-3M melanoma 99.4% | MDA-MB-231 breast 111% | RXF 393 renal 98.7% | SF-268 CNS 98.3% | SF-295 CNS 102% | SF-539 CNS 104% | UACC-257 melanoma 100% | M14 melanoma 93.8%

NNc1ncnc2cccc(Cl)c12
inactive: DU-145 prostate 112% | K-562 leukemia 99.4% | MALME-3M melanoma 99% | MDA-MB-231 breast 105% | RXF 393 renal 103% | SF-268 CNS 107% | SF-295 CNS 98.7% | SF-539 CNS 97.2% | UACC-257 melanoma 88.2% | M14 melanoma 104%

CCc1ccc(OC(=O)CCl)cc1
inactive: DU-145 prostate 102% | K-562 leukemia 102% | MALME-3M melanoma 96.9% | MDA-MB-231 breast 99.4% | RXF 393 renal 113% | SF-268 CNS 95.3% | SF-295 CNS 97.8% | SF-539 CNS 99% | UACC-257 melanoma 103% | M14 melanoma 96.3%

N=C(N)N1CCc2ccccc2C1
inactive: DU-145 prostate 105% and 97.3% | K-562 leukemia 71.4% and 108% | MALME-3M melanoma 82% and 110% | MDA-MB-231 breast 99% and 103% | RXF 393 renal 97.2% and 121% | SF-268 CNS 98.9% and 97.3% | SF-295 CNS 88% and 106% | SF-539 CNS 104% and 96.8% | UACC-257 melanoma 86.5% and 95.4% | M14 melanoma 93.2% and 108%
